About 83,000 compounds went through this panel and 20% of them were active in at least one assay; those are over-represented in the sample as a whole.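 Single-concentration screen, 48 h exposure, 96-well plates. Endpoint: percent growth. Below 10 = active.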 A number with no mark means an inactive call. Calls of active or inactive are those of the source.
Experiments:
Test in all cases: NCI-60 one-dose screen, 48 h (100 = growth as untreated, 0 = no growth, -100 = all killed)
Conditions in all cases: 10 µM unless noted
BT-549 breast = test system: BT-549 breast
MDA-MB-435 melanoma = test system: MDA-MB-435 melanoma
SW-620 colon = test system: SW-620 colon
MCF7 breast = test system: MCF7 breast
HCT-116 colon = test system: HCT-116 colon
HCC-2998 colon = test system: HCC-2998 colon
KM12 colon = test system: KM12 colon

ClC1=C(Cl)C(Cl)=C(Cl)C1=Cc1ccc(Cl)cc1
growth (BT-549 breast): -38.9% (active)
growth (MDA-MB-435 melanoma): -42.3% (active)
growth (SW-620 colon): -83.9% (active)
growth (MCF7 breast): 25%
growth (HCT-116 colon): -84.1% (active)
growth (HCC-2998 colon): 30.9%
growth (KM12 colon): -69.6% (active)

O=C(Cc1ccccn1)C(F)(F)C(F)(F)C(F)(F)F
growth (BT-549 breast): 127%
growth (MDA-MB-435 melanoma): 113%
growth (SW-620 colon): 109%
growth (MCF7 breast): 97.3%
growth (HCT-116 colon): 104%
growth (HCC-2998 colon): 100%
growth (KM12 colon): 135%

CCOC(=O)C1C(=O)OC2CCCCC21 (stereo unspecified)
growth (BT-549 breast): 97.5%
growth (MDA-MB-435 melanoma): 114%
growth (SW-620 colon): 110%
growth (MCF7 breast): 95.4%
growth (HCT-116 colon): 101%
growth (HCC-2998 colon): 106%
growth (KM12 colon): 109%

CC(C)[C@]12O[C@H]1[C@@H]1O[C@]13[C@]1(O[C@H]1C[C@H]1C4=C(CC[C@@]13C)C(=O)OC4)[C@@H]2OC(=O)CN(C)C
growth (BT-549 breast): -18.2% (active)
growth (MDA-MB-435 melanoma): -76.4% (active)
growth (SW-620 colon): 0.523% (active)
growth (MCF7 breast): 18.1%
growth (HCT-116 colon): 4.59% (active)
growth (HCC-2998 colon): -37.2% (active)
growth (KM12 colon): 2.83% (active)

CCOC(=O)C1=C(C)N2C(=NC3=C(CCC/C3=C\c3ccc(Cl)cc3)C2c2ccc(Cl)cc2)S1 (stereo unspecified)
growth (BT-549 breast): -44.5% (active)
growth (MDA-MB-435 melanoma): -14% (active)
growth (SW-620 colon): -59.8% (active)
growth (MCF7 breast): -43.7% (active)
growth (HCT-116 colon): -100% (active)
growth (HCC-2998 colon): -100% (active)
growth (KM12 colon): -73.3% (active)

COc1ccc2c(c1)[nH]c(=O)c1c3cc(OC)c(OC)cc3cn21
growth (BT-549 breast): 10.5%
growth (MDA-MB-435 melanoma): -20.3% (active)
growth (SW-620 colon): 31.7%
growth (MCF7 breast): 17.5%
growth (HCT-116 colon): -18.8% (active)
growth (HCC-2998 colon): 25.8%
growth (KM12 colon): -33% (active)

CC(=O)Oc1c(C)c(OC(C)=O)c2c(c1C(C)=O)OC1CC(=O)C(C(C)=O)=C(O)C21C (stereo unspecified)
growth (BT-549 breast): 90.4%
growth (MDA-MB-435 melanoma): 105%
growth (SW-620 colon): 105%
growth (MCF7 breast): 97%
growth (HCT-116 colon): 100%
growth (HCC-2998 colon): 102%
growth (KM12 colon): 105%

COC(=O)[C@]12CC[C@@H](C)[C@H](C)[C@@H]1C1=CC[C@@H]3[C@@]4(C)C=C(O)C(=O)[C@@]5(C)COC(=C54)C[C@@]3(C)[C@]1(C)CC2
growth (BT-549 breast): -66.6% (active)
growth (MDA-MB-435 melanoma): -60.9% (active)
growth (SW-620 colon): -65.6% (active)
growth (MCF7 breast): -70.5% (active)
growth (HCT-116 colon): -86.4% (active)
growth (HCC-2998 colon): -83.3% (active)
growth (KM12 colon): -74.2% (active)

O=C(/C=C/c1ccccc1Cl)c1ccc(O)cc1
growth (BT-549 breast): 55.8%
growth (MDA-MB-435 melanoma): 25.1%
growth (SW-620 colon): 40.9%
growth (MCF7 breast): 15%
growth (HCT-116 colon): 13.3%
growth (HCC-2998 colon): 113%
growth (KM12 colon): 6.77% (active)

Nc1ccc(C2=NN(c3ccccc3)C(c3ccc(Cl)cc3)C2)cc1 (stereo unspecified)
growth (BT-549 breast): 70.4%
growth (MDA-MB-435 melanoma): 49.9%
growth (SW-620 colon): 41.2%
growth (MCF7 breast): 14.5%
growth (HCT-116 colon): -57.3% (active)
growth (HCC-2998 colon): 76.8%
growth (KM12 colon): 18.3%

O=C(CSc1nc2c(n1Nc1ccccc1)-c1ccccc1SC2)Nc1nc(-c2ccc(Cl)cc2)cs1
growth (BT-549 breast): 93.9%
growth (MDA-MB-435 melanoma): 61%
growth (SW-620 colon): 28.2%
growth (MCF7 breast): 68.9%
growth (HCT-116 colon): 36.9%
growth (HCC-2998 colon): 102%
growth (KM12 colon): 48.5%

O=C(CSCC(=O)N/N=C/c1ccccc1O)N/N=C\c1ccccc1O
growth (BT-549 breast): 1.06% (active)
growth (MDA-MB-435 melanoma): 50.9%
growth (SW-620 colon): 39.3%
growth (MCF7 breast): 19.5%
growth (HCT-116 colon): 16.6%
growth (HCC-2998 colon): 30.1%
growth (KM12 colon): 37.3%

COc1cc2c(cc1OC)C1CCN3C(=O)CCC3N1CC2 (stereo unspecified)
growth (BT-549 breast): 107%
growth (MDA-MB-435 melanoma): 113%
growth (SW-620 colon): 106%
growth (MCF7 breast): 103%
growth (HCT-116 colon): 109%
growth (HCC-2998 colon): 101%
growth (KM12 colon): 109%

O=C1/C(=C/c2ccc([N+](=O)[O-])o2)Oc2ccc(Br)cc21
growth (BT-549 breast): -54.1% (active)
growth (MDA-MB-435 melanoma): -40.7% (active)
growth (SW-620 colon): -70.5% (active)
growth (MCF7 breast): 16.7%
growth (HCT-116 colon): -64% (active)
growth (HCC-2998 colon): 102%
growth (KM12 colon): 87.1%

Cn1cc(-c2csc(-c3cn(C)c4ncccc34)n2)c2cccnc21
growth (BT-549 breast): 93.6%
growth (MDA-MB-435 melanoma): 75.8%
growth (SW-620 colon): 92.4%
growth (MCF7 breast): 91.6%
growth (HCT-116 colon): 95%
growth (HCC-2998 colon): 99.2%
growth (KM12 colon): 96.4%

CCOC(=O)c1ccccc1OC(=O)NNc1ccccc1
growth (BT-549 breast): 48.3%
growth (MDA-MB-435 melanoma): 50%
growth (SW-620 colon): 45.6%
growth (MCF7 breast): 50.3%
growth (HCT-116 colon): 70.8%
growth (HCC-2998 colon): 40%
growth (KM12 colon): 55%

O=C(c1ccccc1)c1ccccc1Cl
growth (BT-549 breast): 85.8%
growth (MDA-MB-435 melanoma): 102%
growth (SW-620 colon): 106%
growth (MCF7 breast): 107%
growth (HCT-116 colon): 101%
growth (HCC-2998 colon): 117%
growth (KM12 colon): 96%

CCCCn1c(Cc2ccc(Cl)cc2)nc2cc(OC)c(OC)cc2c1=O
growth (BT-549 breast): 38%
growth (MDA-MB-435 melanoma): 74.1%
growth (SW-620 colon): 95.6%
growth (MCF7 breast): 86.5%
growth (HCT-116 colon): 52.5%
growth (HCC-2998 colon): 75.8%
growth (KM12 colon): 76.1%

From PubChem BioAssay (NCI)
